Source: PubChem BioAssay (Tox21)
“And” between values parts separate entries of the source, which are not always exact repeats. Equal values may be shown once. Records with an inconclusive call do not appear. The source made the active and inactive calls. Calls follow the shape of the dose curve; as a rule, active = well fitted curve in the direction sought with a large enough effect in the repeat runs; inconclusive = weak or mixed curves; inactive = no such curve, though single readings can be large; an effect the other way counts as inactive or inconclusive.

Key:
[1] = A CellTox Green Cytotoxicity Assay to monitor cytotoxicity in HEK293 cells - 40 hour (AID 1224871); also: nearly all actives have a fitted effect of over 45% in size
Outline: (§1)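 Seeding of HEK293 cells together with cytotoxicity dye preceded a 5 h incubation at 37 C/5% CO2. Test compounds in DMSO were then added and fluorescence monitored across 40 h.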

[2] = qHTS RealTime-Glo MT Cell Viability Assay in HEK293 cells - 16 hour (AID 1224872); also: top concentration of the series differs between compounds; nearly all actives have a fitted effect of over 50% in size
Outline: (§2)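 Nonlytic real-time viability readout: viable cells convert prosubstrate to NanoLuc substrate, giving luminescence proportional to live cell number. HEK293, 600 cells/well, compound added after 5 h, continuous culture at 37 C.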

[3] = qHTS RealTime-Glo MT Cell Viability Assay in HepG2 cells - 8 hour (AID 1224873); also: nearly all actives have a fitted effect of over 55% in size
Outline: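 HepG2 cells mixed with RealTime-Glo MT reagents (NanoLuc plus cell-permeant prosubstrate) were seeded at 600 cells/well, incubated 5 h at 37 C/5% CO2, then pinned with compounds in DMSO; nonlytic luminescence tracked viability during 40 h treatment.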

[4] = qHTS RealTime-Glo MT Cell Viability Assay in HEK293 cells - 40 hour (AID 1224874); conditions: RealTime-Glo luminescence; max response: hits give low values; also: nearly all actives have a fitted effect of over 50% in size
Outline: (§3)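 Tox21 screen in HEK293 using RealTime-Glo MT chemistry, with cells and reagent co-dispensed. Luminescence proportional to viable cell number was captured at intervals during 40 h compound exposure at 37 C.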

[5] = A CellTox Green Cytotoxicity Assay to monitor cytotoxicity in HEK293 cells - 24 hour (AID 1224875); also: series mostly up to about 77 µM; nearly all actives have a fitted effect of over 45% in size
Outline: as §1

[6] = A CellTox Green Cytotoxicity Assay to monitor cytotoxicity in HepG2 cells - 40 hour (AID 1224879); also: nearly all actives have a fitted effect of over 40% in size
Outline: (§4)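 Nonlytic assay: viable cells exclude the dye, so fluorescence scales with cell death. HepG2 at 600 cells/well, compounds added after 5 h, signal read across 40 h.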

[7] = qHTS RealTime-Glo MT Cell Viability Assay in HEK293 cells - 0 hour (AID 1224880); also: top concentration of the series differs between compounds; nearly all actives have a fitted effect of over 45% in size
Outline: as §3

[8] = A CellTox Green Cytotoxicity Assay to monitor cytotoxicity in HEK293 cells - 32 hour (AID 1224881); also: nearly all actives have a fitted effect of over 40% in size
Outline: as §1

[9] = A CellTox Green Cytotoxicity Assay to monitor cytotoxicity in HepG2 cells - 0 hour (AID 1224882); also: nearly all actives have a fitted effect of over 35% in size
Outline: as §4

[10] = A CellTox Green Cytotoxicity Assay to monitor cytotoxicity in HepG2 cells - 32 hour (AID 1224883); also: nearly all actives have a fitted effect of over 50% in size
Outline: as §4

[11] = A CellTox Green Cytotoxicity Assay to monitor cytotoxicity in HEK293 cells - 8 hour (AID 1224884); also: nearly all actives have a fitted effect of over 35% in size
Outline: as §1

[12] = qHTS RealTime-Glo MT Cell Viability Assay in HepG2 cells - 16 hour (AID 1224885); also: nearly all actives have a fitted effect of over 50% in size
Outline: (§5)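 Luminescence read-out: viable HepG2 cells reduce a prosubstrate to a NanoLuc substrate, giving a signal proportional to live cell number. Reads taken at 0, 8, 16, 24, 32 and 40 h of compound exposure at 37 C.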

[13] = qHTS RealTime-Glo MT Cell Viability Assay in HEK293 cells - 24 hour (AID 1224886)
Outline: as §2

[14] = A CellTox Green Cytotoxicity Assay to monitor cytotoxicity in HEK293 cells - 16 hour (AID 1224888); also: nearly all actives have a fitted effect of over 35% in size
Outline: as §1

[15] = qHTS RealTime-Glo MT Cell Viability Assay in HepG2 cells - 0 hour (AID 1224889); also: nearly all actives have a fitted effect of over 50% in size
Outline: as §5

[16] = qHTS RealTime-Glo MT Cell Viability Assay in HepG2 cells - 32 hour (AID 1224877); also: nearly all actives have a fitted effect of over 55% in size
Outline: as §5

[17] = A CellTox Green Cytotoxicity Assay to monitor cytotoxicity in HepG2 cells - 24 hour (AID 1224878); also: nearly all actives have a fitted effect of over 45% in size
Outline: as §4

[18] = qHTS RealTime-Glo MT Cell Viability Assay in HEK293 cells - 8 hour (AID 1224887)
Outline: as §3

[19] = A CellTox Green Cytotoxicity Assay to monitor cytotoxicity in HepG2 cells - 16 hour (AID 1224876); also: nearly all actives have a fitted effect of over 45% in size
Outline: as §4
% is scaled to controls: 0 for no effect and ±100 for the full control effect.

c1ccc2ccccc2c1
inactive: Potency [1] | Potency [2] | Potency [3] | max response [4] 0.777% and 7.95% | Potency [5] | Potency [6] | Potency [7] | Potency [8] | Potency [9] | Potency [10] | Potency [11] | Potency [12] | Potency [13] | Potency [14] | Potency [15]

CCOC(=O)C1OC1c1ccccc1 (stereo unspecified)
inactive: Potency [1] | Potency [3] | Potency [5] | Potency [16] | Potency [17] | Potency [8] | Potency [9] | Potency [10] | Potency [11] | Potency [12] | Potency [18] | Potency [14] | Potency [15]

CCCCC(CC)COC(C)=O (stereo unspecified)
inactive: Potency [1] | Potency [2] | Potency [3] | Potency [5] | Potency [16] | Potency [6] | Potency [7] | Potency [8] | Potency [9] | Potency [10] | Potency [11] | Potency [12] | Potency [13] | Potency [14] | Potency [15]

Nc1nc2ncc(CNc3ccc(C(=O)N[C@@H](CCC(=O)O)C(=O)O)cc3)nc2c(=O)[nH]1
inactive: Potency [1] | Potency [2] | Potency [3] | max response [4] 21.4% and 0.94% | Potency [5] | Potency [19] | Potency [16] | Potency [17] | Potency [6] | Potency [8] | Potency [9] | Potency [10] | Potency [11] | Potency [12] | Potency [13] | Potency [14]

O=C1N=C(O)CN1/N=C/c1ccc(-c2ccc([N+](=O)[O-])cc2)o1
inactive: Potency [1] | Potency [2] | Potency [3] | max response [4] -2.04% | Potency [5] | Potency [6] | Potency [8] | Potency [9] | Potency [10] | Potency [11] | Potency [12] | Potency [13] | Potency [18] | Potency [14]

CC(C)Cc1ccccc1
inactive: Potency [1] | Potency [2] | Potency [3] | Potency [5] | Potency [19] | Potency [16] | Potency [17] | Potency [6] | Potency [8] | Potency [9] | Potency [10] | Potency [11] | Potency [12] | Potency [13] | Potency [18] | Potency [14] | Potency [15]

CCCCC(CC)C(=O)OCCOCCOCCOC(=O)C(CC)CCCC (stereo unspecified)
inactive: Potency [1] | Potency [3] | max response [4] -28.2% | Potency [5] | Potency [19] | Potency [6] | Potency [7] | Potency [8] | Potency [9] | Potency [10] | Potency [11] | Potency [12] | Potency [18] | Potency [14] | Potency [15]

CS(=O)(=O)c1ccc([C@@H](O)[C@@H](CO)NC(=O)C(Cl)Cl)cc1
inactive: Potency [1] | Potency [2] | Potency [3] | Potency [5] | Potency [19] | Potency [17] | Potency [6] | Potency [7] | Potency [8] | Potency [9] | Potency [10] | Potency [11] | Potency [12] | Potency [13] | Potency [18] | Potency [14] | Potency [15]

CN(C)c1cccc(O)c1
inactive: Potency [1] | Potency [2] | Potency [3] | max response [4] -0.0652% and -21.5% | Potency [5] | Potency [19] | Potency [16] | Potency [6] | Potency [8] | Potency [9] | Potency [10] | Potency [11] | Potency [12] | Potency [13] | Potency [18] | Potency [14] | Potency [15]

Cc1ccc(C(=O)O)o1
inactive: Potency [1] | Potency [2] | Potency [3] | max response [4] 2.67% and -10.1% | Potency [5] | Potency [6] | Potency [7] | Potency [8] | Potency [9] | Potency [10] | Potency [11] | Potency [12] | Potency [13] | Potency [18] | Potency [14]

CC1=C(CC(=O)O)c2cc(F)ccc2/C1=C\c1ccc(S(C)=O)cc1 (stereo unspecified)
inactive: Potency [1] | Potency [2] | Potency [3] | max response [4] 14% and 12.3% | Potency [5] | Potency [16] | Potency [17] | Potency [6] | Potency [7] | Potency [8] | Potency [9] | Potency [10] | Potency [11] | Potency [12] | Potency [13] | Potency [18] | Potency [14] | Potency [15]

C=C1C2CCC(C2)C1(C)C (stereo unspecified)
inactive: Potency [1] | Potency [2] | Potency [3] | max response [4] -3.35% and 5.02% | Potency [5] | Potency [19] | Potency [6] | Potency [7] | Potency [8] | Potency [9] | Potency [10] | Potency [11] | Potency [12] | Potency [13] | Potency [18] | Potency [14]

CCCCCCCCCCCCOCC1CO1 (stereo unspecified)
inactive: Potency [1] | Potency [2] | Potency [3] | max response [4] -10.9% and -25.4% | Potency [5] | Potency [6] | Potency [7] | Potency [8] | Potency [9] | Potency [10] | Potency [11] | Potency [12] | Potency [13] | Potency [18] | Potency [14]

CS(=O)(=O)Nc1ccc([N+](=O)[O-])cc1Oc1ccccc1
inactive: Potency [1] | Potency [2] | Potency [3] | max response [4] -6.51% and 1.07% | Potency [5] | Potency [19] | Potency [6] | Potency [8] | Potency [9] | Potency [10] | Potency [11] | Potency [12] | Potency [13] | Potency [14]

CCCCC(CC)COC(=O)/C=C\C(=O)OCC(CC)CCCC (stereo unspecified)
inactive: Potency [1] | Potency [2] | Potency [5] | Potency [16] | Potency [17] | Potency [6] | Potency [7] | Potency [8] | Potency [9] | Potency [10] | Potency [11] | Potency [13] | Potency [18] | Potency [14] | Potency [15]

NS(=O)(=O)c1cc2c(cc1Cl)NC=NS2(=O)=O
inactive: Potency [1] | Potency [2] | Potency [3] | max response [4] 7.37% and 0.52% | Potency [5] | Potency [19] | Potency [17] | Potency [6] | Potency [7] | Potency [8] | Potency [9] | Potency [10] | Potency [11] | Potency [12] | Potency [13] | Potency [18] | Potency [14] | Potency [15]

Oc1c(Cl)cc(Cl)c(Cl)c1Cl
inactive: Potency [1] | Potency [3] | Potency [5] | Potency [19] | Potency [16] | Potency [17] | Potency [6] | Potency [7] | Potency [8] | Potency [9] | Potency [10] | Potency [11] | Potency [12] | Potency [14] | Potency [15]

OCC#CCO
inactive: Potency [1] | Potency [2] | Potency [3] | Potency [5] | Potency [19] | Potency [17] | Potency [6] | Potency [8] | Potency [9] | Potency [10] | Potency [11] | Potency [12] | Potency [13] | Potency [14]

CCCCCCCCCCC=CC1CC(=O)OC1=O (stereo unspecified)
inactive: Potency [1] | Potency [2] | Potency [3] | Potency [5] | Potency [19] | Potency [16] | Potency [6] | Potency [8] | Potency [9] | Potency [10] | Potency [11] | Potency [12] | Potency [13] | Potency [14]

CCCCOCCO
inactive: Potency [1] | Potency [2] | Potency [3] | max response [4] 3.58% and 5.47% | Potency [5] | Potency [19] | Potency [16] | Potency [17] | Potency [6] | Potency [8] | Potency [9] | Potency [10] | Potency [11] | Potency [12] | Potency [13] | Potency [18] | Potency [14] | Potency [15]
